Screening results: PubChem, several laboratories
In the library only some 4% were active in any assay of this set; here they are far more common.
RecA intein inh: blocks M. tuberculosis RecA intein splicing. P9WHJ3. 0.75% of 290,000 active. cell-free RecA intein splicing, fluorescence. inhibition, % (concentration not given with the values); in the data active means inhibition above about 30%;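 further: 0% = vehicle wells and 100% = reference inhibitor control wells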
Rv3671c inh: inhibits the M. tuberculosis serine protease Rv3671c. P9WHR9. inhibition, % at 5.96 µM. 0.048% of 320,000 active; in the data active means inhibition above about 38%;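 further: extracellular domain of Rv3671c used as enzyme; 0% = enzyme with DMSO and 100% = no enzyme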
Target sequence (P9WHR9 whole entry, looked up, the tested form may be a part): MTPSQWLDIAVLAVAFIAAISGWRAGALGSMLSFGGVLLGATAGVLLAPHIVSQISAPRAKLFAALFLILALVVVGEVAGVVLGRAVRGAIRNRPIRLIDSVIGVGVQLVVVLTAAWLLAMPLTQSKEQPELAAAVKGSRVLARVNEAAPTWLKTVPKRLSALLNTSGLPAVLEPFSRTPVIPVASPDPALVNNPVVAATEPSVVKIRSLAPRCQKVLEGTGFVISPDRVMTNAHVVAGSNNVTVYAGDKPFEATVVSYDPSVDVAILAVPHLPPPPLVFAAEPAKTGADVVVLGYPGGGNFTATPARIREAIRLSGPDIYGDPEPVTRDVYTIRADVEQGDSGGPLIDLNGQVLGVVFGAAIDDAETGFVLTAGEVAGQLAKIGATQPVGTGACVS
Mtb bLac sens: beta-lactam sensitization of Mtb H37Rv | M. tuberculosis H37Rv growth with meropenem, percent inhibition | inhibition, % at 25 µM | 0.27% of 330,000 active | AID 434955; call rule not given here;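 further: growth measured after seven days incubation then overnight dye step; 0% = bacteria only wells and 100% = bacteria with antibiotic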
FBA Mtb inh: Mtb fructose-bisphosphate aldolase inhibition; 2.3% of 360,000 active; inhibition, % at 1 µM; purified M. tuberculosis FBA, fluorescence read-out; AID 588726; in the data active means inhibition above about 27%;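 further: 0% = vehicle and 100% = reference inhibitor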
UGM FP inh: Mtb UDP-galactopyranose mutase inhibition; purified UGM, fluorescence polarization probe displacement; inhibition, % at 10 µM; 0.06% of 320,000 active; P9WIQ1; in the data active means inhibition above about 10%, passing the limit was not always enough
GDH-TPI counter: inhibits GDH-TPI coupling enzymes, artifact for Mtb FBA screen; 1.2% of 360,000 active; inhibition, % at 4.8 µM; GDH-TPI coupled enzyme counterscreen, NADH absorbance; in the data active means inhibition above about 30%;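 further: 0% = DMSO wells and 100% = wells lacking the enzyme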
The depositor's hits bear a star; ? = inconclusive; / = not tested or not shown; + = active, no number.

SMILES	RecA intein inh	Rv3671c inh	Mtb bLac sens	FBA Mtb inh	UGM FP inh	GDH-TPI counter
CC(=O)Nc1cc2oc3ccccc3c2cc1[N+](=O)[O-]	/	/	/	-2.9	/	7.1
COc1ccc(NC(=O)c2sc3nc(-c4cccnc4)ccc3c2N)cc1	-9.2	5.6	-6.5	-1.0	1.8	39.3*
COCCn1c(=NC(=O)c2cccs2)sc2cc(NC(C)=O)ccc21	-0.3	-2.6	4.1	3.7	-2.8	45.3*
COc1cc(/C=C/C(=O)OCC(=O)N2CCc3ccccc3C2)ccc1O	3.1	-0.4	-1.9	2.9	1.1	56.7*
COc1ccc(/C=C(\C#N)C(=O)NCC2CCCO2)cc1OC (stereo unspecified)	-2.1	4.4	-2.3	-6.1	1.4	20.1
CCCn1nc(C(=O)OCC(=O)Nc2ccc(C)cc2)c2ccccc2c1=O	/	5.6	1.4	-1.0	4.9	2.5
CCCS(=O)(=O)c1c(S(=O)(=O)CCC)c2cnccn2c1C(=O)c1ccc(OC)cc1	-2.5	-3.7	4.3	-1.1	3.6	10.0
CCC(=O)N1N=C(c2ccc(NS(C)(=O)=O)cc2)CC1c1ccc(C)cc1 (stereo unspecified)	-1.0	3.0	0.6	+	-2.1	16.9
O=C(NNC(=O)C1CCC1)c1ccccc1F	-0.7	4.0	5.4	-1.3	-1.4	-1.1
CN1CCN(c2nc3ccccn3c(=O)c2C=C(C#N)C#N)CC1	-9.1	4.2	-11.5	2.4	-0.9	19.0
O=C(Oc1cc2oc(=O)c3c(c2cc1Cl)CCCC3)c1ccco1	-16.9	-3.9	35.7	+	-0.2	15.5
CCOC(=O)CSc1nc2c(sc(=S)n2Cc2ccco2)c(=O)n1-c1ccccc1	11.0	-8.5	-2.3	-2.4	1.1	32.9*
O=C(/C=C/c1ccco1)c1ccc(NC(=O)C23CC4CC(CC(C4)C2)C3)cc1	33.6*	-55.7	99.7	4.0	4.1	2.3
CN(Cc1cnc2nc(N)nc(N)c2n1)c1ccc(C(=O)NC(CCC(=O)O)C(=O)O)cc1 (stereo unspecified)	/	/	/	73.6*	/	20.7
Cc1[nH]c2c(C)cccc2c1CC(=O)O	-4.8	1.4	1.5	-6.9	-0.8	-6.0
CC(=O)c1cccc(OCc2cc(C(=O)NCc3nc(C)c(C)s3)no2)c1	2.4	0.3	-1.3	-1.6	-5.8	-5.5
CNC(=S)N(C)CCc1cc2c(c(OC)c1C=C1C(=O)NC(=O)NC1=O)OCO2	-1.8	6.3	-9.5	-1.4	-2.0	37.9*
O=c1[nH]c(/C=C\c2cccc(F)c2)nc(O)c1[N+](=O)[O-]	1.0	9.6	-1.6	-2.1	2.0	31.3*
CCOc1ccc(/C=N/N2C(=O)C(CC(=O)Nc3ccc(F)cc3F)SC2=NC)cc1OC (stereo unspecified)	-5.5	-11.5	-6.9	-1.3	-0.9	22.6
CCc1[nH]nc2c1C(c1ccc(C)o1)C(C#N)=C(N)O2 (stereo unspecified)	49.2*	3.9	-10.6	-3.0	-0.9	11.4
CCOc1cc(CN2CCN(c3ccc(C(C)=O)cc3)CC2)ccc1OC	0.2	9.0	1.1	2.5	-1.9	38.4*
O=C(N/N=C/c1ccc([N+](=O)[O-])cc1)c1cc(C2CC2)nc2ccccc12	1.9	-1.8	0.1	-4.7	-3.2	33.3*
Cc1ccc(C)c(S(=O)(=O)N2CCN(C(=O)[C@H](C)N3C(=O)C4CC=CCC4C3=O)CC2)c1 (stereo partly specified)	/	-3.2	-8.3	4.0	1.1	-1.8
O=[N+]([O-])c1ccc(N2CCOCC2)c([N+](=O)[O-])c1	/	/	/	-5.2	/	22.8
Cc1nc(C)c(C(=O)OCC(=O)Nc2ccc(C)c(C)c2)s1	/	/	/	4.8	/	15.9
SMILES	RecA intein inh	Rv3671c inh	Mtb bLac sens	FBA Mtb inh	UGM FP inh	GDH-TPI counter
COc1ccc(-c2c(C(F)(F)F)oc3c(CN4CCN(C)CC4)c(O)ccc3c2=O)cc1	-2.6	1.7	-8.7	-6.5	2.2	20.7
COc1ccc(CNCc2c(O)c(Cl)cc3c(C)c(C)c(=O)oc23)c(OC)c1	-394.0	-3.5	-7.0	+	1.4	18.0
Cc1csc(NC(=O)CSc2nc3ccccc3s2)n1	4.6	3.6	58.3	1.7	2.0	14.4
COCCCNC(=O)c1c(N)n(-c2ccc(S(N)(=O)=O)cc2)c2nc3ccccc3nc12	-140.1	-2.9	-3.1	+	-0.7	25.4
Nc1c2c(nn1-c1ccc(F)cc1)CSC2	-3.6	-6.1	2.0	1.8	3.9	3.5
O=C(NNC(=S)Nc1cccc2ccccc12)c1cccc(Br)c1	12.1	-0.4	17.2	8.8	3.2	35.0*
CCOC(=O)CC1=CCc2c1ccc(OC)c2OC	/	/	/	1.9	/	11.4
COc1ccc([C@H]2CC(=O)C=C(c3cccc(C(C)C)c3)C2)cc1OC	/	-8.4	?	-0.6	2.2	6.3
Cc1ccc(N(C(=O)CNC(=O)c2ccco2)C(C(=O)NC2CCCCC2)c2ccncc2)c(C)c1 (stereo unspecified)	-0.9	-2.5	-5.5	-2.5	0.1	-15.6
CCN(CC)S(=O)(=O)c1cc(NC(=O)Cn2ncc(Cl)c(Cl)c2=O)ccc1C	51.5*	-6.2	-2.6	2.5	-0.7	7.6
